Among the data in PubChem BioAssay are composite z-score and z-score values, retold here.

Experiment [1] in a line: binders of probe aFSTL3 on microarray, primary screen, stem cell growth factor project, biochemical, small-molecule microarray, fluorescence 635/667 (AID 1064).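 Further: measures binding of the biotinylated anti-FSTL3 antibody to printed compounds.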 Conditions: higher = more signal.
Experiment [2] is described as follows: binders from COS7 lysate, DM2A8 probe, primary screen, torsin A project, cell lysate, small-molecule microarray, fluorescence 635/667 (AID 1065). Conditions: higher = more signal, COS7 lysate expressing mutant human TOR1A.
The nature of experiment [3]: binders of probe aFGF2 on microarray, primary screen, stem cell growth factor project, biochemical, small-molecule microarray, fluorescence 635/667 (AID 1067).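 Further: measures binding of biotinylated aFGF2 protein to printed compounds on slides; z-score merges feature fluorescence and signal-to-noise across triplicate slides.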 Conditions: higher = more signal.
Experiment [4] can be described thus: binders of probe aFGF10 on microarray, primary screen, stem cell growth factor project, biochemical, small-molecule microarray, fluorescence 635/667 (AID 1071).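 Further: score merges 667 nm spot intensity and signal to noise from triplicate slides.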 Particulars: higher = more signal.
Experiment [5] addresses Neurogenic locus notch homolog protein 2 (Homo sapiens) (UniProt Q04721). The experiment can be described thus: Notch2 binders on small-molecule microarrays, primary screen, biochemical, small-molecule microarray, 635 nm fluorescence, stem cell growth factors (AID 1073). Particulars: Notch2 binding, higher = more signal.
Experiment [6] addresses Pro-neuregulin-1, membrane-bound isoform (Homo sapiens) (UniProt Q02297). Put plainly: NRG1 binders on small-molecule microarrays, primary screen, psychiatric disease protein project, biochemical, small-molecule microarray, fluorescence 635/667 (AID 1075).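 Further: score combines 667 nm spot fluorescence with signal to noise.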 Conditions: NRG1 binding, 635 nm fluorescence, higher = more signal.
For experiment [7], the system named is Neuregulin-1 EGF-like domain. The experiment can be described thus: binders of neuregulin-1 EGF-like domain, primary screen, biochemical, small-molecule microarray, 635 nm fluorescence (AID 1081).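 Further: binding of the protein to compounds printed on small-molecule microarray slides.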 Particulars: small-molecule microarray binding, higher = more signal.
Experiment [8] in a line: FRG1 promoter luciferase signal modulators, primary screen, FRG1 inhibition for FSHD, cell-based, C2C12 myotubes, firefly/Renilla luciferase, luminescence (AID 1084). Particulars: higher = more signal, called active from +8 up or from −8 down.
Experiment [9] in a line: binders of probe aFST on microarray, primary screen, stem cell growth factor project, biochemical, small-molecule microarray, fluorescence 635/667 (AID 1086).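 Further: score merges 667 nm fluorescence with signal-to-noise of each printed compound spot.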 Particulars: higher = more signal.
A short description of experiment [10]: binders of probe aHhip on microarray, primary screen, stem cell growth factor project, biochemical, small-molecule microarray, fluorescence 635/667 (AID 1087).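 Further: score merges spot fluorescence at 667nm with spot signal to noise ratio.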 Particulars: higher = more signal.
Experiment [11] relates to PRMT1 (protein arginine N-methyltransferase 1). The experiment can be described thus: PRMT1 binders on small-molecule microarrays, primary screen, biochemical, small-molecule microarray, 635 nm fluorescence (AID 1088).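 Further: binding of Prmt1 protein to compounds spotted on small-molecule microarray slides.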 Particulars: small-molecule microarray binding, higher = more signal.
Experiment [12] is described as follows: yeast growth modulation, basal conditions, primary screen, YJM789 clinical isolate, OD600, 24 h (AID 1089).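 Further: growth of clinical yeast isolate S. cerevisiae YJM 789 seeded 1000 cells per well; test concentration not given here.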 Particulars: S. cerevisiae YJM789 growth, higher = more signal, called active from +8 up or from −8 down.
Experiment [13] is described as follows: fission yeast growth modulation, primary screen, strain 972, OD600, 24 h, no modulator (AID 1090).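 Further: basal condition with compound alone and no growth modifier present; test concentration not given here.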 Particulars: S. pombe 972 growth, higher = more signal, called active from +8 up or from −8 down.
Experiment [14] is described as follows: S. cerevisiae growth modulation with rapamycin, primary screen, strain BY4716, OD600, 96 h (AID 1091). Further: test concentration not given here. Conditions: higher = more signal, called active from +8 up or from −8 down.
Experiment [15] concerns the target Torsin-1A-interacting protein 2 (Homo sapiens) (UniProt Q8NFQ8). The experiment can be described thus: LULL1 binders on small-molecule microarray, primary screen, cell lysate, human LULL1 lysate, 635/667 nm fluorescence (AID 1092).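 Further: score merges per-feature 667 nm fluorescence with signal-to-noise.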 Conditions: hLULL1 lysate binding, 635 nm fluorescence, higher = more signal.
A short description of experiment [16]: E. coli growth modulation, two-sided OD650, primary screen, E. coli filamentation project, strain DRC41, 24 h (AID 1093).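 Further: MC1000 strain lacking acrAB efflux and sulA so SOS filamentation is blocked; test concentration not given here.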 Particulars: OD650, 24 h, higher = more signal, called active from +8 up or from −8 down.
A short description of experiment [17]: small-molecule microarray binders of probe aLefty2, primary screen, biochemical, biotinylated probe, 635/667 nm fluorescence (AID 1094).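 Further: score merges spot fluorescence near 667 nm with spot signal-to-noise ratio.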 Conditions: higher = more signal.
For experiment [18], the system named is Noggin (protein binding on small-molecule microarray). The experiment can be described thus: Noggin binders on small-molecule microarray, primary screen, biochemical, 635/667 nm fluorescence (AID 1095).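 Further: score merges 667 nm feature fluorescence with signal to noise over triplicate slides.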 Conditions: 635 nm fluorescence, higher = more signal.
Experiment [19] concerns the target Neurogenic locus notch homolog protein 3 (Homo sapiens) (UniProt Q9UM47). Put plainly: NOTCH3 binders on small-molecule microarray, primary screen, biochemical, 635/667 nm fluorescence (AID 1096). Particulars: NOTCH3 binding, 635 nm fluorescence, higher = more signal.
A short description of experiment [20]: small-molecule microarray binders of probe aEGFR, primary screen, biochemical, biotinylated probe, 635/667 nm fluorescence (AID 1097).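 Further: probe is a biotinylated anti-EGFR antibody binding compounds printed on slides; score combines fluorescence near 667 nm and signal to noise of each spot.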 Particulars: higher = more signal.

Active and inactive are the calls of the source.

Chain of Pro-neuregulin-1, membrane-bound isoform (Homo sapiens) (Q02297 whole entry, looked up, the tested form may be a part, canonical isoform): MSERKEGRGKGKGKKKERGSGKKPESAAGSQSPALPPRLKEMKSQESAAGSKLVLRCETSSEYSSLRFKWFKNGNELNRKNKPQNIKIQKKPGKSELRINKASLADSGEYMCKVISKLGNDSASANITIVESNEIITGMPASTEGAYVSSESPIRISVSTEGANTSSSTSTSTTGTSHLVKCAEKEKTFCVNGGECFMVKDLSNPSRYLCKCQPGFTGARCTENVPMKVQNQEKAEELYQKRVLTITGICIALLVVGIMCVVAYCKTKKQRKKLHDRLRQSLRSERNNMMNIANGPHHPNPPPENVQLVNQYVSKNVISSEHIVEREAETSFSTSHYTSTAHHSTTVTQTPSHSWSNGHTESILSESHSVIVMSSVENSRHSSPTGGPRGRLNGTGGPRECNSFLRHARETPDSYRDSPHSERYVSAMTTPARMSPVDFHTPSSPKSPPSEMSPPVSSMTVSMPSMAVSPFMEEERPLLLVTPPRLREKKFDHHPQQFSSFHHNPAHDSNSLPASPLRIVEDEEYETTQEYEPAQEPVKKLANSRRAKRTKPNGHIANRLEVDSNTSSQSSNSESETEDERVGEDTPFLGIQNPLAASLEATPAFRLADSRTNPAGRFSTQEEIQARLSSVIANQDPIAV
Chain of Torsin-1A-interacting protein 2 (Homo sapiens) (Q8NFQ8 whole entry, looked up): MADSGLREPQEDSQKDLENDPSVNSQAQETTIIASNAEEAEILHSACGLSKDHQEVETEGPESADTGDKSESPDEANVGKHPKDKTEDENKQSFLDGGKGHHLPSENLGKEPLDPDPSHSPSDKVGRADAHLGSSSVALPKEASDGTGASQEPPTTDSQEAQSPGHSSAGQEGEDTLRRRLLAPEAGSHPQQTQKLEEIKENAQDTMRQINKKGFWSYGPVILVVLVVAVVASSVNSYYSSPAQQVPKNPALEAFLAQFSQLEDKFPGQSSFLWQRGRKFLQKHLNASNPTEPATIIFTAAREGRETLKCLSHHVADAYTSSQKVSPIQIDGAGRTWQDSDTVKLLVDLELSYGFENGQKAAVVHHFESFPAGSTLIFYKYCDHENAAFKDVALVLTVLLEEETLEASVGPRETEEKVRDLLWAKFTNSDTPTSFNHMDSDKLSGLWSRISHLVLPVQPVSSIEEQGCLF
Chain of Neurogenic locus notch homolog protein 2 (Homo sapiens) (Q04721 whole entry, looked up, canonical isoform): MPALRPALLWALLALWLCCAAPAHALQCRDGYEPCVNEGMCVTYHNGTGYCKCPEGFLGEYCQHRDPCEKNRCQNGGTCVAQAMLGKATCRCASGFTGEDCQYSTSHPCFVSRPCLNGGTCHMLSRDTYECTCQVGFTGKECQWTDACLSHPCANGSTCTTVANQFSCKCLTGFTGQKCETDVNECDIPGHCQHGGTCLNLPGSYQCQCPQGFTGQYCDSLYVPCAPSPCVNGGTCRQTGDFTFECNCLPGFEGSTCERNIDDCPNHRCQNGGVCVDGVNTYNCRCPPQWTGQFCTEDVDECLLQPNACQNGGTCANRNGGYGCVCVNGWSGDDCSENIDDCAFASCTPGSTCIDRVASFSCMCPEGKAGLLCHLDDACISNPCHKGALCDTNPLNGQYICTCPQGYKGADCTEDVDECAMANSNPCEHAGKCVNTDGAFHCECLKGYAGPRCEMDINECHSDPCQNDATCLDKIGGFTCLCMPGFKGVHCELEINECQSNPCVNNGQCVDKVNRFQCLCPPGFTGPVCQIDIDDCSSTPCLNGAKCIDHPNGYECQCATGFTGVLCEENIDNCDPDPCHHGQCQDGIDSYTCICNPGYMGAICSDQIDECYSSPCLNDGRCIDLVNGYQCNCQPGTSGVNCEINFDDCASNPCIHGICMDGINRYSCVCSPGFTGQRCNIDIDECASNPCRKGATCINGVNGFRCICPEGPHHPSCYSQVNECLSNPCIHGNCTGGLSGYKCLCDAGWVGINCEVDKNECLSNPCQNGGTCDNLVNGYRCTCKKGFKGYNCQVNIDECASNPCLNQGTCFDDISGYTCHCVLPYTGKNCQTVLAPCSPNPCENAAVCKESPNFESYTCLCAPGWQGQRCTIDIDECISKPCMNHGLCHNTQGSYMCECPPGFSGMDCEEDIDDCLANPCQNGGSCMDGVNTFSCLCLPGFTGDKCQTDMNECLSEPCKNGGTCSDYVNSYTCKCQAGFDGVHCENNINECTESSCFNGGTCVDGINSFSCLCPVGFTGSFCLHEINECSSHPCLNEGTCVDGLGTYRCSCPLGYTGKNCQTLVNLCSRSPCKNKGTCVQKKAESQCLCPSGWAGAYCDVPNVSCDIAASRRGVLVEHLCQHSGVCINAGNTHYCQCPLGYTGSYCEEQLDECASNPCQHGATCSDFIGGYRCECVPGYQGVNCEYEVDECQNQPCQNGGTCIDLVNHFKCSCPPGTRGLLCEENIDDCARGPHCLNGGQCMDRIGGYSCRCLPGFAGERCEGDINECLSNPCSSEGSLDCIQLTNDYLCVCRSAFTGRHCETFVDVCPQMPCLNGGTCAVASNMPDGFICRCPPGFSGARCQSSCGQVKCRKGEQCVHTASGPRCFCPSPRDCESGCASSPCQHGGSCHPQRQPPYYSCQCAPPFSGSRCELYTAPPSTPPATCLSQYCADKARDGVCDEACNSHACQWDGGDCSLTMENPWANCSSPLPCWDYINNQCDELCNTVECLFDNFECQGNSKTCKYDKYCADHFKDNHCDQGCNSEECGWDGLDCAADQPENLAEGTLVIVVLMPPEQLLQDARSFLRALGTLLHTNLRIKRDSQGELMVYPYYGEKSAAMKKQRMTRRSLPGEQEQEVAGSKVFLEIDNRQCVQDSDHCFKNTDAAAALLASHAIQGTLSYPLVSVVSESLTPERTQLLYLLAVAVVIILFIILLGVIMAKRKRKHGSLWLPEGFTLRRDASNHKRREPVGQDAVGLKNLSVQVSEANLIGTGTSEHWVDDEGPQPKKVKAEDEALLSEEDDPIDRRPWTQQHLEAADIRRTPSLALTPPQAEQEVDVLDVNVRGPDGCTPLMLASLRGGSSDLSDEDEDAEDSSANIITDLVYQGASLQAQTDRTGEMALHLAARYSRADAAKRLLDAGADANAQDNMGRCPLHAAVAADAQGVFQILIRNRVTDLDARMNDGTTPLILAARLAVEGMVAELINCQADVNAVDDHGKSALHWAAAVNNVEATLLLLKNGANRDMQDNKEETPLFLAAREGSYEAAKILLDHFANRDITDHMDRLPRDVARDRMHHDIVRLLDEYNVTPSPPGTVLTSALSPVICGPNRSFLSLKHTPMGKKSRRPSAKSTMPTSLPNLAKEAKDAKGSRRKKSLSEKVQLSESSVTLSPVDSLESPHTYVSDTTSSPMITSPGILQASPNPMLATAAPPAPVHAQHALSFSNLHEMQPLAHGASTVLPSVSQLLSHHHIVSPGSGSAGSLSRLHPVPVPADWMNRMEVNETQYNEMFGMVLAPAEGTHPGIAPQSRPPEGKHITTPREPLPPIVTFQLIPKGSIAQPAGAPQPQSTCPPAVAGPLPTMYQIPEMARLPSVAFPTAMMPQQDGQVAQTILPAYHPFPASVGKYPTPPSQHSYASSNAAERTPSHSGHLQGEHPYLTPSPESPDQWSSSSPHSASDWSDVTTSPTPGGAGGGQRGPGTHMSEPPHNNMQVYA

For the molecule `CCCCC(=C=CC[C@H](O)c1ccc(OCCO)cc1)CCO`, the composite z-score was -0.253 in experiment [1]; -0.0707 in [2]; -0.114 in experiment [3]; -0.161 in experiment [4]; -0.425 in experiment [5]; 1.48 in experiment [6]. In addition, the composite z-score in experiment [7] is 0.66; in experiment [9] it was -0.493; in experiment [10], 0.0156; in experiment [11], -0.0461; in experiment [15] it was 2.24; in experiment [17], -0.179. Also, the composite z-score in experiment [18] was -0.124; in [19] it was -0.65; in experiment [20], -0.232. Moreover, the z-score in experiment [8] is -0.572 (inactive); in experiment [12], -0.879 (inactive); in [13], -0.982 (inactive); in experiment [14] it was -1.02 (inactive); in experiment [16], -0.0915 (inactive).

`COC(=O)[C@@]1(Cc2ccccc2)[C@H]2c3cc(C(=O)N4CCCC4)n(CCc4ccccn4)c3C[C@H]2CN1C(=O)c1ccccc1`: the composite z-score in experiment [1] was 0.223; in experiment [2], 0.487; in experiment [3], -0.177; in experiment [4], 0.283; in [5] it was 1.33; in experiment [6], 2.09. For the same molecule, the composite z-score in experiment [7] was 1.35; in experiment [9], 1.18; in [10], 0.503; in experiment [11], 0.123; in experiment [15], 3.93; in experiment [17] it was 0.754. Moreover, the composite z-score in experiment [18] was 0.678; in [19], 0.915; in experiment [20] it was 0.338. The z-score in [8] is 2.95 (inactive); in [12], -0.789 (inactive); in experiment [13], 0.741 (inactive); in [14] it was 0.0746 (inactive); in experiment [16], 0.026 (inactive).

`COCCOC(=O)N1C(=O)[C@@]2(c3cc(C#CC4=CCCCC4)ccc31)[C@H](c1ccccc1OCCO)N1[C@H](c3ccccc3)[C@H](c3ccccc3)OC(=O)[C@H]1[C@@H]2C(=O)N1CCN(c2ncccn2)CC1`: the composite z-score in experiment [1] was -0.463; in experiment [2], 0.434; in experiment [3] it was -0.0536; in experiment [4], 0.538; in experiment [5], 1.07; in experiment [6], 0.373. Besides, the composite z-score is 1.13 in [7]; 0.469 in [9]; -0.321 in experiment [10]; 1.57 in [11]; 0.456 in experiment [15]; -0.142 in experiment [17]. In addition, the values for the composite z-score in experiment [18], in [19] and in experiment [20] were 0.729, 1.12 and -0.067, respectively. In addition, the z-score in [8] was -0.624 (inactive); in experiment [12], 0.218 (inactive); in experiment [13] it was -0.377 (inactive); in experiment [14], 2.44 (inactive); in [16], 1.05 (inactive).

Take `[N-]=[N+]=Nc1ccccc1[C@@H]1OC(c2ccc(OCCCO)cc2)=N[C@]1(Cc1ccccc1)C(=O)N1CCCCC1`: the composite z-score in experiment [1] was 0.0153; in experiment [2] it was 1; in experiment [3], 0.122; in experiment [4], 0.9; in experiment [5] it was 1.39; in experiment [6] it was 1.37. In addition, the composite z-score in [7] was 1.28; in experiment [9], 1.46; in [10], 0.249; in experiment [11] it was 1.53; in experiment [15], 3.27; in [17] it was 0.0277. The values for the composite z-score in experiment [18], in experiment [19] and in experiment [20] were 0.847, 1.04 and 0.001, respectively. The z-score in experiment [8] was -2.33 (inactive); in experiment [12], -0.286 (inactive); in [13] it was -0.487 (inactive); in [14] it was 1.49 (inactive); in experiment [16], 0.27 (inactive).

Consider `CN1C2C=C(CCCO)C(C3C(=O)N(C(N)=O)C(=O)C32)C1C1CC1` (stereo not given), for which the composite z-score was -0.263 in experiment [1]; 0.416 in [2]; -0.0959 in experiment [3]; -0.148 in [4]; -0.536 in experiment [5]; 0.0343 in experiment [6]. Further, the composite z-score in experiment [7] was 0.949; in experiment [9], -0.57; in [10], 0.0274; in experiment [11], -0.0255; in [15], 0.0963; in experiment [17], -0.0812. Also, the composite z-score was -0.22 in experiment [18], -0.523 in experiment [19] and -0.163 in experiment [20]. Moreover, the z-score is 0.397 (inactive) in experiment [8]; -0.163 (inactive) in experiment [12]; -0.0516 (inactive) in [13]; -0.32 (inactive) in experiment [14]; -0.583 (inactive) in experiment [16].
